SMILES strings stand for the structures. Results with a measured potency or affinity are listed apart. Values without a mark were called inactive. The rule behind the calls is not given here.

The experiment is described as follows: HEK293 cell cytotoxicity, dose response, cytotoxicity control, plate reader, cherry-picked samples (AID 743446). To be noted: stronger effect = lower value; at 26 µM unless noted.
As to `O=C(Cc1ccccc1Cl)Nc1cccnc1`, the max activity is 17.2% [at 0.1 µM].
For `O=C(O)c1ccc(Nc2nc3c(s2)CCCC3)cc1` the value was 49.8% [at 12 µM].
Under `c1ccc(-n2nnc3c(N4CCOCC4)ncnc32)cc1` stands 32.3% [at 0.8 µM].
As to `C[C@@H]1CN([C@H](C)CO)C(=O)c2cc(NC(=O)Nc3cccc4ccccc34)ccc2O[C@@H]1CN(C)C(=O)Nc1ccccc1`, the max activity is 29.1% [at 0.8 µM].
Under `CCCCn1nnnc1C(c1cc2ccccc2o1)N1CCN(c2ccncc2)CC1` (configuration not stated) stands 11.8%; under `CCOC(=O)c1sc(NC(=O)Nc2ccccc2F)nc1C`, -21.8% [at 0.05 µM].
For `Cc1ccc2nc(NC(=O)CCCC(=O)O)sc2c1`, the max activity is 12.5%.

The record behind these values is PubChem BioAssay AID743446 (Broad Institute, 2014).
